Inconclusive results are not listed. The source made the active and inactive calls. Calls come from the whole dose curve; as a rule, active = well fitted curve in the direction sought with a large enough effect; inconclusive = small, poorly fitted or top-dose-only effect, or another doubt; inactive = no such curve, though single readings can be large; an effect the other way counts as inactive or inconclusive. Starred links: 1 amine or outer side, 2 acyl side, 3 side chain; linkers in the order of their positions; H or OH if unused. Positions of bridges follow the written chain, without caps; N, C: chain ends. Non-standard residues stand in square brackets, D forms with d. Residues, ends and D or L forms follow the SMILES beside them. Chains are numbered I, II in the order given. Actinocin(9to1) = Cc1c2oc3c(C)ccc(C(=O)[*:1])c3nc-2c(C(=O)[*:2])c(N)c1=O; NMeV = CN[CH](C(=O)O)C(C)C; Sar = CNCC(=O)O
What was measured:
[1] = BET inhibitor-based combinations targeting novel dependencies in MECOM-rearranged (r) AML: OCI-AML3 cell line (AID 2202232); settings: Potency: OCI-AML3 viability; note: nearly all actives have a fitted effect of over 35% in size
Procedure, shortened: (§1)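 Readout: CellTiter-Glo luminescence. Exposure: 48 h, 11 concentrations, 500 cells/well. Metric: AUC and within-line Z-AUC after DMSO/empty-well normalization.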

[2] = BET inhibitor-based combinations targeting novel dependencies in MECOM-rearranged (r) AML: MV-4-11 cell line (AID 2202233); note: nearly all actives have a fitted effect of over 45% in size
Procedure, shortened: (§2)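 Seeding density was 500 cells/well, and drug exposure lasted 48 hr under standard culture conditions. Read-out used CellTiter-Glo reagent with a 15 min room-temperature incubation before luminescence measurement; AUC and Z-AUC summarize the normalized responses.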

[3] = BET inhibitor-based combinations targeting novel dependencies in MECOM-rearranged (r) AML: HNT-34 cell line (AID 2202234); note: nearly all actives have a fitted effect of over 35% in size
Procedure, shortened: as §2

[4] = BET inhibitor-based combinations targeting novel dependencies in MECOM-rearranged (r) AML: UCSD-AML1 cell line (AID 2202235); note: nearly all actives have a fitted effect of over 40% in size
Procedure, shortened: as §2

[5] = BET inhibitor-based combinations targeting novel dependencies in MECOM-rearranged (r) AML: AML-191 cell line (AID 2202236; note: nearly all actives have a fitted effect of over 35% in size)
Procedure, shortened: as §1

[6] = BET inhibitor-based combinations targeting novel dependencies in MECOM-rearranged (r) AML: AML-194 cell line (AID 2202237; note: nearly all actives have a fitted effect of over 40% in size)
Procedure, shortened: as §1

Measured: Potency
Potency is the fitted concentration of half-maximal effect.

Cc1c(Cl)cccc1S(=O)(=O)Nc1nc(CCN2CCOCC2=O)cs1
active: [1] 74.2 nM
inactive: [2] | [3] | [4]

COc1ccc2[nH]c3c(c2c1)CCN[C@]31CS[C@@H]2c3c(OC(C)=O)c(C)c4c(c3[C@H](COC1=O)N1[C@@H]2[C@H]2c3c(cc(C)c(OC)c3O)C[C@@H]([C@@H]1O)N2C)OCO4
active: [1] 3.4 nM | [2] 1.9 nM | [3] 3.4 nM | [4] 3.8 nM | [5] 4.8 nM | [6] 3.8 nM

C=C1CC[C@@H]2[C@](C)(CO)[C@H](O)CC[C@@]2(C)[C@@H]1C/C=C1/C(=O)OC[C@H]1O
active: [1] 3720 nM | [2] 2950 nM | [3] 5250 nM | [4] 10500 nM | [5] 5900 nM | [6] 9340 nM

Cc1c[nH]c2nc(Nc3ccc(N4CCN(C)CC4)c(F)c3)nc(-c3cccc(CC#N)c3)c12
active: [1] 2950 nM | [2] 33.2 nM | [3] 662 nM | [4] 742 nM | [5] 742 nM | [6] 833 nM

CC(C)n1c(/C=C/[C@H](O)C[C@H](O)CC(=O)O)c(-c2ccc(F)cc2)c2ccccc21
active: [1] 3320 nM | [2] 11800 nM | [3] 8330 nM | [4] 11800 nM

CC(C)(C)C[C@H]1N[C@@H](C(=O)NC2CCC(O)CC2)[C@H](c2cccc(Cl)c2F)[C@@]12C(=O)Nc1cc(Cl)ccc12 (stereo partly drawn)
active: [1] 4170 nM | [2] 742 nM | [3] 934 nM | [4] 1660 nM | [5] 2350 nM | [6] 3320 nM

OC1CCC(Oc2cccc3cnc(Nc4ccc5nc[nH]c5c4)nc23)CC1 (stereo not drawn)
active: [1] 1480 nM | [2] 52.5 nM | [3] 934 nM | [4] 934 nM | [6] 1320 nM

CC/C(=C(/c1ccc(O)cc1)c1ccc(OCCNC)cc1)c1ccccc1
active: [1] 14800 nM | [2] 8330 nM | [3] 23500 nM | [4] 9340 nM | [5] 13200 nM | [6] 13200 nM

CC(=O)N1CCC(Nc2cc(C(=O)NC[C@H](O)CN3CCc4ccccc4C3)ncn2)CC1
inactive: [3] | [4]
active: [1] 4.2 nM | [2] 41.7 nM

C[C@@H]1Cc2c([nH]c3ccccc23)[C@@H](c2c(F)cc(/C=C/C(=O)O)cc2F)N1CC(C)(C)F
inactive: all assays above

Nc1nc2c(c(=O)[nH]1)N1CN(c3ccc(C(=O)N[C@@H](CCC(=O)O)C(=O)O)cc3)CC1CN2 (stereo partly drawn)
active: [1] 1660 nM | [2] 1050 nM | [3] 9340 nM | [4] 934 nM

Cc1c2oc3c(C)ccc(C(=O)NC4C(=O)NC(C(C)C)C(=O)N5CCCC5C(=O)N(C)CC(=O)N(C)C(C(C)C)C(=O)OC4C)c3nc-2c(C(=O)NC2C(=O)NC(C(C)C)C(=O)N3CCCC3C(=O)N(C)CC(=O)N(C)C(C(C)C)C(=O)OC2C)c(N)c1=O (stereo not drawn) (I: TVP[Sar][NMeV] / II: TVP[Sar][NMeV]; ester I:1-I:C, II:1-II:C; linker I:N-II:N via Actinocin(9to1); configuration not given here)
active: [1] 3.2 nM | [2] 1.4 nM | [3] 5.7 nM | [4] 3.2 nM | [5] 10.2 nM | [6] 11.5 nM

Reference: PubChem BioAssay (NCATS)
